{"source": "ChEMBL document CHEMBL3988442", "about": "“University of Dundee, Small-Polar-MMV Screening Library” (2021)", "note": "Out of some 48,000 compounds screened, about 13,000 (27%) showed an effect of 50% or more. Some of the results follow.", "data": [{"tested_on": "Wolbachia pipientis", "assay": "Anti-Wolbachia Cell-Based Screen", "format": "functional", "parameters": "scale not given: in the data most compounds retested in dose-response had high values", "conditions": "5 µM", "units": {"Percent Effect": "%"}, "values": [{"smiles": "CCCC1CCCN(C(=O)Nc2ccnc(C(=O)N(C)C)c2)CC1", "note": "(centres undefined)", "Percent Effect": -1.886}, {"smiles": "O=C(c1ccccn1)N1C[C@@H]2CC[C@H](C1)N(C(=O)Cc1cccs1)C2", "Percent Effect": -18.37}, {"smiles": "Cn1ccnc1CN1CCC2(CC1)CN(Cc1ccccc1)C(=O)CO2.O=C(O)C(F)(F)F", "Percent Effect": -7.87}, {"smiles": "Cc1ccc(CN2CCCC3(CCN(Cc4ccoc4)CC3)C2)cc1.O=C(O)C(F)(F)F.O=C(O)C(F)(F)F", "Percent Effect": 12.66}, {"smiles": "Cc1cnc(N2CCC[C@@H]3CN(S(C)(=O)=O)C[C@@H]32)nc1", "Percent Effect": 11.33}, {"smiles": "Cc1ccc(CN2CC[C@H]3[C@H]2CC(=O)N3c2ccsc2)o1.O=C(O)C(F)(F)F", "Percent Effect": 12.94}, {"smiles": "CNC(=O)CCc1cc(C2CCN(c3cnccn3)CC2)nc(C)n1", "Percent Effect": 127.7}, {"smiles": "COCc1nc(CN2C(=O)OC[C@@H]2C(C)C)no1", "Percent Effect": 7.812}, {"smiles": "COc1cccc(CNCCc2cc(F)cc3c2OCOC3)c1", "Percent Effect": -0.9463}, {"smiles": "CCn1cnnc1CCNc1nc(C)cc(C)c1C#N", "Percent Effect": 126.1}, {"smiles": "CC(C)C(=O)NCc1ccnc(Oc2ccc(F)cc2)c1", "Percent Effect": -7.223}, {"smiles": "O=C(CCS(=O)(=O)c1ccccc1)NCCCn1cccn1", "Percent Effect": 91.43}, {"smiles": "COC(=O)c1ccc(CNCc2cn(C)nc2C)cc1", "Percent Effect": 100.4}, {"smiles": "Cc1cc(C(=O)N2CCCC(n3cncn3)C2)c(C)n1CC1CC1", "note": "(centres undefined)", "Percent Effect": 127.1}, {"smiles": "Cc1nc(C)n(CC2CN(Cc3cc(C#N)ccc3F)CCO2)n1", "note": "(centres undefined)", "Percent Effect": 105.5}, {"smiles": "CN1CCCc2sc(C(=O)NCc3cccnc3)nc21", "Percent Effect": -7.154}, {"smiles": "COc1ccc(CN2C[C@@H](O)[C@](O)(CNC(=O)c3ccccn3)C2)cc1", "Percent Effect": 112}, {"smiles": "Cc1nc(CN2C[C@@H](NS(=O)(=O)N(C)C)[C@H](C(C)C)C2)cs1", "Percent Effect": -0.9733}, {"smiles": "Cc1ccc(N2CC[C@@H]3[C@@H]2CCN3C(=O)Cc2ccccc2)nn1.O=C(O)C(F)(F)F", "Percent Effect": 108}, {"smiles": "CN1C[C@@H](C(=O)N2CCCOCC2)[C@@]2(CCc3ccccc3C(=O)N2)C1", "Percent Effect": -5.089}, {"smiles": "Cc1csc(C2(NC(=O)NCCN3CCOCC3)CCCC2)n1", "Percent Effect": -11.69}, {"smiles": "COc1cc(C(=O)N(Cc2cnn(C)c2)C(C)C)ccc1C", "Percent Effect": 113.7}, {"smiles": "CCC1(C(=O)O)CCCN(C(=O)c2ccc(N3CCN(C)CC3)cc2)C1", "note": "(centres undefined)", "Percent Effect": 4.53}, {"smiles": "O=C(Nc1nncs1)N1CCC(CCO)CC1", "Percent Effect": -8.889}, {"smiles": "Cc1nc(CN2CCC3(CCN(c4ncc(F)cn4)C3)C2=O)cs1.O=C(O)C(F)(F)F", "note": "(centres undefined)", "Percent Effect": -4.043}, {"smiles": "CN1CC2(CCN(C(=O)Cc3ccc(O)c(F)c3)CC2)CC1=O", "Percent Effect": -5.557}, {"smiles": "CC(C)CN1CC2(CCN(C(=O)C(O)c3ccccc3Cl)CC2)CC1=O", "note": "(centres undefined)", "Percent Effect": -2.667}, {"smiles": "CCC1(CO)CCCN(c2ncccc2C#N)C1", "note": "(centres undefined)", "Percent Effect": 13.06}, {"smiles": "CCn1cc(Cn2cc(-c3cccc(C(C)N(C)C)c3)nn2)cn1", "note": "(centres undefined)", "Percent Effect": -0.05647}, {"smiles": "Cn1cc(CC(CNC(=O)Nc2cccc(Cl)c2)C(N)=O)cn1", "note": "(centres undefined)", "Percent Effect": 3.636}, {"smiles": "CSCc1cc(F)ccc1CNCc1ccncc1", "Percent Effect": 99.15}, {"smiles": "c1csc(N2CCN(Cc3nnnn3C3CC3)CC2)n1", "Percent Effect": -36.32}, {"smiles": "COc1ccc(NC(C)C(=O)NCCc2cccs2)cc1F", "note": "(centres undefined)", "Percent Effect": -5.142}, {"smiles": "Cc1nc(O)cc(CN2CCC=C(CN(C)C(=O)c3ccco3)C2)n1", "Percent Effect": 2.928}, {"smiles": "OCCN1CCN(Cc2coc(-c3cccc(Cl)c3)n2)CC1", "Percent Effect": 116.8}, {"smiles": "Cc1ccc(Oc2ncccc2C(=O)O)c(C)c1", "Percent Effect": 113.8}, {"smiles": "CC(CNC(=O)N1CCN(CC(F)F)CC1)Cc1cccs1", "note": "(centres undefined)", "Percent Effect": 5.816}, {"smiles": "COc1ccccc1Oc1ncccc1CNC(=O)C1(C)CCCNC1", "note": "(centres undefined)", "Percent Effect": 21.66}, {"smiles": "Cc1nnc(C(C)Nc2cccc(COCCOC(C)C)c2)o1", "note": "(centres undefined)", "Percent Effect": -13.05}, {"smiles": "Cn1cc(CN2CCCC3(CCN(C(=O)c4ccoc4)C3)C2)cn1", "note": "(centres undefined)", "Percent Effect": -4.278}, {"smiles": "COCC1CC2(CCN(CC3CC3)CC2)CN1c1ncccn1.O=C(O)C(F)(F)F.O=C(O)C(F)(F)F", "note": "(centres undefined)", "Percent Effect": 9.926}, {"smiles": "COc1ccc(-c2ccc(C(=O)O)c(F)c2)c(F)c1", "Percent Effect": -9.144}, {"smiles": "Cc1nc2c(c(=O)n1C)CN(C(=O)C1CCCN(CC(N)=O)C1)C2", "note": "(centres undefined)", "Percent Effect": -6.994}, {"smiles": "CN1CCN(C(=O)Cc2ccccn2)Cc2cccnc21", "Percent Effect": -6.313}, {"smiles": "Cc1noc(C(C)N2CCN(CCCN3CCCC3=O)CC2)n1", "note": "(centres undefined)", "Percent Effect": 8.407}, {"smiles": "Cc1ccc(CC(=O)NC2CCN(c3cccc(Cl)c3)C2)cn1", "note": "(centres undefined)", "Percent Effect": -6.758}, {"smiles": "Cc1ccc(C(=O)NC2CCN(C(=O)Nc3ccncc3)CC2)o1", "Percent Effect": 166.8}, {"smiles": "CCS(=O)(=O)Nc1cnn(Cc2cccc(C)c2)c1", "Percent Effect": 89.42}, {"smiles": "Cc1cccc(CN2C[C@@H]3COC[C@]3(CNC(=O)C3CC3)C2)c1.O=C(O)C(F)(F)F", "Percent Effect": 102.9}, {"smiles": "COc1ccc(C[C@H]2CN(C3CCOCC3)CC[C@@H]2OCC2CC2)cc1.O=C(O)C(F)(F)F", "Percent Effect": -34.49}, {"smiles": "CCCc1noc(CCC(=O)Nc2cc(C(F)(F)F)c[nH]c2=O)n1", "Percent Effect": -8.892}, {"smiles": "CC(C)c1nc(C2CCCN2Cc2ccno2)no1", "note": "(centres undefined)", "Percent Effect": -3.719}, {"smiles": "CC(C)NC(=O)C1CN(Cc2cccs2)Cc2ccnn2C1", "note": "(centres undefined)", "Percent Effect": -1.449}, {"smiles": "CCOC(=O)C1(Cc2ccccc2)CCCN(Cc2nccn2CC)C1", "note": "(centres undefined)", "Percent Effect": 6.244}, {"smiles": "Cc1cc(F)ccc1S(=O)(=O)NCc1cccc(C(=O)N2CCCC2)c1", "Percent Effect": 0.7357}, {"smiles": "O=C(NCCc1ccsc1)Nc1cccnc1N1CCCC1", "Percent Effect": 0.6987}, {"smiles": "Cc1cc(S(=O)(=O)N2CCC(S(C)(=O)=O)C2)ccc1F", "note": "(centres undefined)", "Percent Effect": 74.96}, {"smiles": "CCCn1nnnc1CSc1nccn1Cc1ccccn1", "Percent Effect": -4.795}, {"smiles": "COc1cccc2ccc(CN3CCN(c4ccncc4)CC3)nc12", "Percent Effect": 12.14}, {"smiles": "CCCc1nc(C(=O)NCc2cccnc2-n2cncn2)cs1", "Percent Effect": -5.546}, {"smiles": "Cc1nc(CN2CCCC2Cn2cccn2)nc2ccccc12", "note": "(centres undefined)", "Percent Effect": 5.126}, {"smiles": "O=C(CCNc1ncccn1)NCCc1ccn(-c2ccccc2)n1", "Percent Effect": 0.9035}, {"smiles": "O=C1Nc2ccccc2/C1=C1\\CCCCCN1", "Percent Effect": 122.1}, {"smiles": "O=C1CCNc2cc3c(cc2CN1CC1CC1)OCO3", "Percent Effect": 89.98}, {"smiles": "COc1cccc2c1OCCCN(c1nc3c(c(=O)[nH]1)CCNCC3)C2", "Percent Effect": -4.298}, {"smiles": "O=C(CSc1ccc2c(c1)OCCO2)NS(=O)(=O)C1CCCCC1", "Percent Effect": -3.835}, {"smiles": "NC1CCCN(Cc2cccc(C(F)(F)F)c2)C1=O", "note": "(centres undefined)", "Percent Effect": 110.9}, {"smiles": "Cc1ccn(-c2ccc(NCc3ccccc3F)nn2)n1", "Percent Effect": -4.619}, {"smiles": "CCC1=NC2(CCC(C(=O)Nc3ccc(C)nc3)CC2)C(=O)N1C", "note": "(centres undefined)", "Percent Effect": 107.3}, {"smiles": "CC(C#N)CN(C)C(=O)CCNC(=O)C(C)(C)C", "note": "(centres undefined)", "Percent Effect": 107.7}, {"smiles": "CC(C)Cc1nc(CS(C)(=O)=O)n(-c2ccccn2)n1", "Percent Effect": -36.43}, {"smiles": "CCn1cc(CN2C[C@H]3CC[C@@H]2CN(C(=O)C2CCC2)C3)cn1", "Percent Effect": 1.465}, {"smiles": "Cc1cnccc1NCCNC(=O)C1CCCN(Cc2ccco2)C1", "note": "(centres undefined)", "Percent Effect": 5.628}, {"smiles": "COCC(=O)N1CCCC1c1cccc(Cc2ccccc2F)n1", "note": "(centres undefined)", "Percent Effect": 111}, {"smiles": "CN(C)C(C)(C)CNC(=O)C(C)(C)c1ccccc1F", "Percent Effect": -19.41}, {"smiles": "O=C(c1cncs1)N1CCc2[nH]nc(Nc3ccccc3)c2C1", "Percent Effect": 117.5}, {"smiles": "CC(=O)N(C)C1CCN(C(=O)NCC(C)Cc2cccs2)CC1", "note": "(centres undefined)", "Percent Effect": 8.983}, {"smiles": "Cc1[nH]nc2ncc(C(=O)N3CCN(CC(O)C(C)(C)C)CC3)cc12", "note": "(centres undefined)", "Percent Effect": -16.51}, {"smiles": "CN(C)S(=O)(=O)N1C[C@@H]2CC[C@H](C1)N(Cc1ccc3[nH]ccc3c1)C2", "Percent Effect": 10.36}, {"smiles": "CC(C)c1cc2c(s1)NC(c1ccccn1)NC2=O", "note": "(centres undefined)", "Percent Effect": 80.13}, {"smiles": "Cc1c(C(=O)O)oc2ccc(I)cc12", "Percent Effect": 125.9}, {"smiles": "OC1(CN(Cc2cccnc2)C2CCCCC2)CNCCOC1", "note": "(centres undefined)", "Percent Effect": 96.56}, {"smiles": "CC1CCCCN1C1CN(c2nc(C3CCCC3)nc3c2cnn3C)C1", "note": "(centres undefined)", "Percent Effect": 0.03102}, {"smiles": "c1cn(CCn2cnnc2)c(-c2cc3n(n2)CCCNC3)n1", "Percent Effect": -4.741}, {"smiles": "CCO[C@@H]1CN(Cc2scnc2C)[C@@H]2CCCO[C@@H]21.O=C(O)C(F)(F)F.O=C(O)C(F)(F)F", "Percent Effect": -1.893}, {"smiles": "Cc1csc(CCNC(=O)C2CCCN(C3CCOCC3)C2)n1", "note": "(centres undefined)", "Percent Effect": -10.65}, {"smiles": "CCC(C(=O)NCC1CCN(c2cnn(C)c(=O)c2)CC1)n1cccn1", "note": "(centres undefined)", "Percent Effect": 4.446}, {"smiles": "Clc1ccc(-c2nnc([C@H]3CCN(C4CCCCC4)C3)o2)cc1", "Percent Effect": 11.2}, {"smiles": "Cc1nc(-c2cc(C(=O)NC(C)(C(=O)O)C(C)C)co2)cs1", "note": "(centres undefined)", "Percent Effect": 1.094}, {"smiles": "CN(Cc1ccc(F)cc1)[C@@H]1CN(C(=O)c2cccs2)C[C@H]1O", "Percent Effect": 3.837}, {"smiles": "Nc1cccc(C2CN(C(=O)CN3CCOCC3)CCO2)n1", "note": "(centres undefined)", "Percent Effect": 104.8}, {"smiles": "COc1ccccc1-c1noc(CN2CCCC2Cn2cccn2)n1", "note": "(centres undefined)", "Percent Effect": -4.509}, {"smiles": "O=C(NC1CC1)c1cc(NC(=O)N2CCCC(O)C2)ccc1Cl", "note": "(centres undefined)", "Percent Effect": -7.994}, {"smiles": "Fc1cc(CNCCn2cccn2)ccc1-n1cncn1", "Percent Effect": -7.055}, {"smiles": "CC(=O)N1CC2(CCN(Cc3ccc(Cl)cc3)C2)Cc2ccccc21", "note": "(centres undefined)", "Percent Effect": 116.3}, {"smiles": "CC(NC(=O)NCc1cscn1)c1ccc(N2CCOCC2)cc1", "note": "(centres undefined)", "Percent Effect": -18.24}, {"smiles": "COc1cccc2c1OCC(NCc1cnn(-c3ccccc3)c1)C2", "note": "(centres undefined)", "Percent Effect": -6.454}, {"smiles": "c1ccc(-c2nc3c(c(NCCCn4cncn4)n2)CCNCC3)nc1", "Percent Effect": -4.021}, {"smiles": "Cc1nc(N2CCC(C(O)c3nccn3C)CC2)c2nc(C)oc2n1", "note": "(centres undefined)", "Percent Effect": 6.999}, {"smiles": "CCN(CC)CC1CN(Cc2cccc(C#N)c2)Cc2nccn2C1.O=C(O)C(F)(F)F.O=C(O)C(F)(F)F", "note": "(centres undefined)", "Percent Effect": 268.5}, {"smiles": "COC(=O)C(NC(=O)C1CCC1)c1cc(F)ccc1F", "note": "(centres undefined)", "Percent Effect": 101.8}, {"smiles": "CCC(C(=O)NCc1nc(C)cc(C(F)(F)F)n1)n1cccn1", "note": "(centres undefined)", "Percent Effect": 86.37}, {"smiles": "CC(=O)C(Cc1ccccc1)NC(=O)CSc1nccn1C1CC1", "note": "(centres undefined)", "Percent Effect": 4.235}, {"smiles": "N#CCCN(CCC#N)C(=O)CN1CCCC1Cc1cccc(F)c1", "note": "(centres undefined)", "Percent Effect": -4.236}]}]}
